# Sampled rows, rich in hits. Any-hit rate of the full collection: about 4.7%.
# PfHsp90 set2 = growth inhibition of yeast expressing Plasmodium Hsp90; S. cerevisiae expressing PfHsp90, BacTiter-Glo ATP, 48 h; yeast lacking PDR1 and PDR3 efflux regulators; 310,000 compounds, 0.32% hits; inhibition, % at 9.4 µM; AID 504621;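 active = every replicate shows inhibition above about 80%, whatever the replicate mean, limit read from the data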
# ATG4B inh = blocks human ATG4B protease cleavage of LC3 substrate; ATG4B cleavage of LC3-PLA2, NBD-HPC fluorescence, 1 h; Q9Y4P1; inhibition, % at 8.33 µM; 340,000 compounds, 0.51% hits; in the data active = inhibition above about 40%
# Target sequence (Q9Y4P1 whole entry, looked up): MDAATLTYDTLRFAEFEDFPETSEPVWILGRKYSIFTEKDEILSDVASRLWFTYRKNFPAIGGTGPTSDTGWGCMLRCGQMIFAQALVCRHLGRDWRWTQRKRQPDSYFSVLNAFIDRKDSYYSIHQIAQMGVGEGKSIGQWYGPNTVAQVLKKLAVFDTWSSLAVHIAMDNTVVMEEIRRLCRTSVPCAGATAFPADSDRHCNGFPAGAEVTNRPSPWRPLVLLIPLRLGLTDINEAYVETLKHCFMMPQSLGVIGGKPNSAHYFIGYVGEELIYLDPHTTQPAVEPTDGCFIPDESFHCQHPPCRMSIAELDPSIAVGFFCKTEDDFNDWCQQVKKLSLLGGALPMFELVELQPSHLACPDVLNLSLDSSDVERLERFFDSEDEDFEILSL
# SKKanGAS inh = SKKanGAS growth inhibition. S. pyogenes SKKanGAS, kanamycin growth, BacTiter-Glo, 6 h. inhibition, % at 7.5 µM. 300,000 compounds, 1.3% hits. AID 1662;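 active = mean replicate score, as percent of positive control median, at least 50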;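 also: strain carries kanamycin resistance gene driven by streptokinase promoter and grows in 40 µg/ml kanamycin; loss of luminescence reflects streptokinase promoter inhibition or plain growth inhibition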
# TIM10 inh = TIM10 yeast growth inhibition | S. cerevisiae TIM10 strain growth, BacTiter-Glo luminescence, 24 h | inhibition, % at 10 µM | 330,000 compounds, 1.4% hits | AID 463195;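 active = inhibition of 40% or more at the single tested concentration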;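 also: wild-type TIM10 isogenic control strain grown at permissive 25 °C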
# tim10-1 inh = tim10-1 yeast growth inhibition | inhibition, % at 20 µM | AID 463190 | 330,000 compounds, 2.2% hits | S. cerevisiae tim10-1 ts strain growth, BacTiter-Glo, 24 h;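 active = inhibition of at least 40%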;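 also: mutant grown at 25 °C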
# tim23-1 inh = growth inhibitors of tim23-1 mutant yeast; S. cerevisiae tim23-1 growth, BacTiter-Glo luminescence, 24 h; inhibition, % at 20 µM; 330,000 compounds, 1.3% hits;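 active = growth inhibition of the mutant yeast at or above 50%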;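 also: temperature-sensitive mutant grown at 25 °C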
# tim10-1 confirm = confirmation of tim10-1 mutant yeast growth inhibitors; shares compounds with tim10-1 inh; S. cerevisiae tim10-1 ts strain growth, BacTiter-Glo, 24 h; inhibition, % at 20 µM; 7,400 compounds, 56% hits;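 active = inhibition of yeast growth at or above a set limit in either of two repeat tests at 20 µM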;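 also: tim10-1 mutant grown at permissive 25 °C to find synthetic lethal compounds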
# A number is an active result; 0 = inactive; - = no result given.
SMILES,PfHsp90 set2,ATG4B inh,SKKanGAS inh,TIM10 inh,tim10-1 inh,tim23-1 inh,tim10-1 confirm
CC(C)C(=O)N1CCC2(CC1)Oc1ccc(Cl)cc1C(=O)C21CC(c2ccccc2)=NO1 (stereo not given),-,0,0,0,53.4,0,0
Cc1ccccc1NS(=O)(=O)c1cc(C(=O)N2CCc3ccccc3C2)ccc1C,-,0,0,0,42.3,0,32.7
O=C(COC(=O)c1cc(S(=O)(=O)N2CCc3ccccc3C2)ccc1Cl)NCc1ccco1,0,0,0,0,0,0,-
O=C(N/N=C/c1ccc([N+](=O)[O-])s1)c1cccc(Br)c1,0,0,0,0,52.5,0,0
Cc1cccc2cc3c(N)c(C(=O)N4CCOCC4)sc3nc12,0,0,0,0,42.1,0,33.7
Cc1ccccc1NS(=O)(=O)c1cc(C(=O)NCCC2=CCCCC2)ccc1C,0,0,0,0,40.4,0,0
COc1ccc(/C=N/N2CCOCC2)cc1O,0,0,0,0,0,0,-
CCCCC(=O)Nc1ccc(NC(=O)CCCC)nc1,0,0,0,0,0,0,-
N#Cc1nc(-c2ccccc2F)oc1NCc1cccc2c1OCO2,0,0,0,0,52,0,0
O=C(Nc1cnn(Cc2ccc(Cl)cc2)c1)c1cccs1,0,0,0,0,0,0,-
N/C(=N\OC(=O)c1cccc(Cl)c1)c1ccccn1,0,0,0,0,45.3,0,32.9
CCc1nc2ccc(C(=O)N3CCN(c4cccc(C(F)(F)F)c4)CC3)cc2nc1CC,0,0,0,0,42.1,0,0
COc1ccc2c(c1)/C(=N/OC(=O)c1cccs1)CCC2,0,0,0,0,52.2,0,41.0
O=C(c1ccc(-c2ccccc2)cc1)N1CCN(c2ncccn2)CC1,0,0,-,0,43,0,0
CC(=O)N1CCN(C(=O)C2CCN(S(=O)(=O)c3ccccc3C(F)(F)F)CC2)CC1,-,0,-,0,0,0,-
N/C(=N\OC(=O)C1CCCCC1)c1cccc([N+](=O)[O-])c1,0,0,-,0,47,0,49
COc1cccc(-c2nn3c(-c4cccc(C)c4)nnc3s2)c1,0,0,0,0,44,0,0
O=C(Cc1cccs1)N1CCN=C1SCc1ccccc1Cl,-,0,0,0,40,0,34
Cc1cc(C)c(C#N)c(SCC(=O)c2cccs2)n1,-,0,0,0,44,0,0
Cc1nnc(NC(=O)CCn2c(=O)oc3ccc(Cl)cc32)s1,0,0,0,0,0,0,-
COc1cc(Cl)c(C)cc1NC(=O)CSc1ccc(NC(C)=O)cc1,0,0,0,0,42,0,0
O=C(NCCN1C(=O)S/C(=C/c2cccnc2)C1=O)c1cccs1,0,0,-,0,43.6,0,0
Nc1nonc1-n1nnc(C(=O)N/N=C/c2ccccc2F)c1CN1CCc2ccccc21,0,0,0,0,46,0,0
COc1cc(OC)c(OC)cc1/C=N/n1c(-c2n[nH]c3c2CCC3)n[nH]c1=S,0,0,0,0,0,0,-
Cc1ccc(N(CC(=O)N2CCN(c3ccc(F)cc3)CC2)S(=O)(=O)c2c(C)noc2C)cc1,0,0,0,0,40.9,0,0
SMILES,PfHsp90 set2,ATG4B inh,SKKanGAS inh,TIM10 inh,tim10-1 inh,tim23-1 inh,tim10-1 confirm
CC(C)c1ccc(NC2CCCN(C(=O)c3cscn3)C2)cc1 (stereo not given),0,0,0,0,0,0,-
O=C(Cn1ncc2c(=O)oc3ccccc3c21)N1CCc2ccccc2C1,0,0,0,0,0,0,-
O=C(NC1(C(F)(F)F)NC(=O)N(CC2CCCCC2)C1=O)c1ccco1 (stereo not given),0,0,0,0,0,0,-
NC(=O)CC(NC(=O)Cc1ccc(Br)cc1)c1ccc(NCCN2CCOCC2)c([N+](=O)[O-])c1 (stereo not given),0,0,0,0,0,0,-
O=C(Nc1ccc(C(F)(F)F)cc1)c1ccccc1,0,0,-,0,0,0,-
COc1ccc(OC)c(NC(=O)C2CC2c2ccccc2)c1 (stereo not given),0,0,0,0,0,0,-
COc1ccc(/C=N/NC(=O)c2ccc(CSc3nncn3C)cc2)cc1OC,0,0,0,0,0,0,-
Cc1ccc(C(=O)NCCC2=CCCCC2)cc1S(=O)(=O)N1CCCCC1,0,0,0,0,41.0,0,0
O=C(N/N=C/c1cc([N+](=O)[O-])ccc1O)C1CC1,0,0,0,0,0,0,-
COC(=O)C1CCN(C2CC(=O)N(c3cc(C)cc(C)c3)C2=O)CC1 (stereo not given),105,0,0,0,40,0,32
Cc1cc(C(N)=O)c2cc(Br)ccc2n1,0,0,0,0,0,0,-
O=C(Nc1nnc(SCCC2OCCO2)s1)C1CC(=O)N(c2ccccc2)C1 (stereo not given),0,0,0,0,0,0,-
COc1ccc(C(c2nnnn2Cc2ccccc2)N2CCN(c3ccccc3)CC2)cc1 (stereo not given),0,0,0,0,0,0,-
CCOC(=O)c1ccc2[nH]c3c(c2c1)CCCC3,0,0,0,0,42,0,34
Oc1ccc(-c2nccc(-c3ccc(Cl)cc3)n2)cc1,0,0,0,0,42.0,0,43.1
Cc1ccc(S(=O)(=O)c2nc(S(C)(=O)=O)sc2N2CCCCC2C)cc1 (stereo not given),0,0,0,0,41.6,0,42.7
CCCCCOc1ccc(OC(=O)c2ccncc2)cc1,-,0,0,0,0,0,-
N#Cc1ccccc1NC(=O)CSc1nnc(-c2ccccc2)n1-c1ccccc1,0,0,0,0,0,0,-
CN(C)c1ccc(/C=N/NC(=O)c2ccc3nc[nH]c3c2)cc1,0,0,0,0,0,0,-
C=CC(=O)N1c2ccccc2Sc2ccc(NC(=O)OCC)cc21,0,0,0,0,0,0,-
Cc1csc(NC(=O)CCNC(=O)c2ccccc2Cl)n1,0,0,0,0,0,0,-
Cc1cc(C)n(/N=C/c2ccccc2O)c(=O)c1,0,0,0,0,0,0,-
CN(C)CC(=O)N1CCc2ccccc2C1,0,0,0,0,0,0,-
CCSc1nc2c(cnn2-c2ccc(C)cc2)c(=O)[nH]1,0,0,0,0,41,0,0
CCCOc1ccc2c3c(c(=O)oc2c1OCCC)CCCC3,0,0,0,0,0,0,-
